# Screening data as filed in PubChem.
# PNC assembly inh – inhibitors of perinucleolar compartment assembly. PC3M PTB-GFP, PNC prevalence imaging, 16 h; hits give low values. activity change (PNC), negative = inhibition, % at 10 µM. hit rate 3.1% among 140,000. AID 2417;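 active = readout at or below -70, meaning at least 70% loss of cells showing the perinucleolar compartment, a nuclear body marking cancer cells; inconclusive = readout between -30 and a set limit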;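 note: plate controls were DMSO wells for no effect and camptothecin positive control wells for full effect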
#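 Compounds are pinned in duplicate onto adhered PC3M cells stably expressing GFP-tagged PTB and incubated 16 h at 37 C. Cells are then fixed, nuclei stained with Hoechst, and PNC-positive cells counted.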
# Lamin A splicing – modulators of lamin A splicing. HeLa LMNA splicing GFP/RFP minigene ratio, 48 h. Potency, µM (highest dose often 46.1 µM), inactives show top-dose ratio change, negative = inhibition, actives largely listed as inhibitors. hit rate 0.01% among 200,000. AID 1487; active = well fitted inhibition curve with a large enough effect in the signal ratio, with a control signal flat, not every such curve was filed as active; inconclusive = small, poorly fitted or top-dose-only effect, or effect the other way, or a change in a side signal; the % refers to the signal ratio; note: potency is the fitted concentration of half-maximal effect
#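 Read-out is the ratio of GFP to DsRed2 object intensity, acquired by 488 nm laser-scanning cytometry on HeLa lamin A-EGFP minigene reporter cells. Compound incubation 48 hrs at 37 °C in Opti-MEM with 2% FBS; DMSO 0.5% final.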
# IMPase inh – IMPase inhibition in cells; P97697; CHO-M1 cells, IP1 accumulation, HTRF TR-FRET ratio; inhibition (IP1 accumulation), % at 46.1 µM; 120,000 tested, under 10 active; active = well fitted curve in the direction sought with a large enough effect in the signal ratio, not every such curve was filed as active; inconclusive = small, poorly fitted or top-dose-only effect, or a change in a side signal; inactive = no such curve, though single readings can be large or run the other way; the % refers to the signal ratio;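 note: cells stimulated with carbachol in lithium chloride buffer; plate controls were DMSO basal wells for no effect and reference inhibitor wells for full effect; higher means more IMPase inhibition seen as more IP1 and lower FRET ratio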
#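 In this qHTS, compounds (final up to 46 uM) act on CHO-M1 cells that are then activated through the M1 receptor with carbachol, in pH 7.4 buffer containing 50 mM LiCl, for 30 min. IP1 accumulation is quantified by the IP-One immunoassay.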
# KinaseGlo FLuc – counter-screen: inhibitors of Kinase-Glo firefly luciferase | Kinase-Glo luciferase, ATP luminescence, 8 min | AID 1379 | Q27757 | hit rate 0.28% among 200,000 | Potency, µM (titrated, usually from 38.3 µM), for inactives: at the highest dose activity change, negative = inhibition, actives largely listed as inhibitors; active = well fitted inhibition curve with a large enough effect; inconclusive = small, poorly fitted or top-dose-only effect; note: potency is the fitted concentration of half-maximal effect; nearly all actives have a fitted effect of over 60% in size
#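 Compound is pinned into ATP-containing buffer (10 uM ATP, imidazole pH 7.2, 7 mM MgCl2). Kinase-Glo luciferase reagent is then added. Light output is recorded following an 8-min room-temperature incubation.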
# HPGD inh – HPGD (human) dehydrogenase inhibition | purified HPGD, NADH fluorescence kinetic, PGE2 substrate | Potency, µM, for the others: at the highest dose activity change, negative = inhibition, actives largely listed as inhibitors | hit rate 4.3% among 150,000 | AID 894; note: potency is the fitted concentration of half-maximal effect
# Target sequence (P15428 whole entry, looked up): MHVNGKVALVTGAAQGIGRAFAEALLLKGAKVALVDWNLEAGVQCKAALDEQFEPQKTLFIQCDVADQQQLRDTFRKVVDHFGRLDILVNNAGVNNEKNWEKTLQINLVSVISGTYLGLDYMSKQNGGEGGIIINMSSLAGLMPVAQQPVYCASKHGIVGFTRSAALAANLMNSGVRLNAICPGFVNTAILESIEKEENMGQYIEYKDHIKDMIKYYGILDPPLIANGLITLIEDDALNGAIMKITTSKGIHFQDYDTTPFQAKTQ
#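 20 nM HPGD preincubated 15 min at room temperature with compound in 50 mM Tris-HCl pH 8, 0.01% Tween 20. Started with 1 mM NAD+ and 30 uM prostaglandin E2; NADH fluorescence (360/450 nm) read 5 times over 30-s intervals, last minus first.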
# ALDH1A1 inh – blocks purified human ALDH1A1 activity | Potency, µM (titrated, usually from 75.3 µM), for the others: at the top dose activity, negative = inhibition, usual class: inhibitors | P00352 | hit rate 7.3% among 220,000 | Purified ALDH1A1, NADH fluorescence, propionaldehyde substrate;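 note: potency is the fitted concentration of half-maximal effect; plate controls were no enzyme wells and a reference inhibitor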
# Target sequence (P00352 whole entry, looked up): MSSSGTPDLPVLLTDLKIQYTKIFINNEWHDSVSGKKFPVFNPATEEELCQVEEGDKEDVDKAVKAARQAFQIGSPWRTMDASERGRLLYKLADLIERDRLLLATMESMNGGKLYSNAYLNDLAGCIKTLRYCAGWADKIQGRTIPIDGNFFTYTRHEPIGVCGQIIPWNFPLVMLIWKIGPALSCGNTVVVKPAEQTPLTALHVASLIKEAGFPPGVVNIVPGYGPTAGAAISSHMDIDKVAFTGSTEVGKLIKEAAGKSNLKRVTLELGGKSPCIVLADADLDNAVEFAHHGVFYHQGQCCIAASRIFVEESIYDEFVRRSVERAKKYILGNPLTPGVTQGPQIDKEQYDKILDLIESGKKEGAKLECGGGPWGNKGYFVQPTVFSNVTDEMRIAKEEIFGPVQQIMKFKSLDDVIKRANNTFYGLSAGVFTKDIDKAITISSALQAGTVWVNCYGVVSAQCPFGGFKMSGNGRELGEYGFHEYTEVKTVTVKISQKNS
# The depositor's hits bear a star; ? = inconclusive; / = no result given; [ ] = another dose, or the depositor's remark. In the library only some 10% were active in any assay of this set; here they are far more common. Unless noted, calls come from the whole dose curve; as a rule, active = well fitted inhibition curve with a large enough effect (not every such curve was filed as active); inconclusive = small, poorly fitted or top-dose-only effect, or another doubt; inactive = no such curve, though single readings can be large or run the other way. Unless noted, % is set by controls: 0 for no effect and ±100 for the full control effect.
SMILES,PNC assembly inh,Lamin A splicing,IMPase inh,KinaseGlo FLuc,HPGD inh,ALDH1A1 inh
CCCOc1ccc(N2C(=O)CC(SCc3nc4ccccc4[nH]3)C2=O)cc1 (centres undefined),/,?,/,0.2%,/,15.8µM*
O=C(Nc1ccccc1)N1CC2(CCN(S(=O)(=O)c3ccccc3)CC2)C1,/,/,/,-3.4%,-4.1%,-7.9%
CSc1ncccc1C(=O)NCCc1ccc(Cl)cc1,/,2.3%[46 µM],/,3.3%,/,6.0%
CCN(CC)S(=O)(=O)c1ccc2c(c1)nc(CCC(=O)OCC(=O)Nc1cc(OC)cc(OC)c1)n2C,-29.5,2.6%,/,4.6%,-7.2%,?
O=C(Nc1ccccc1)O/N=C/c1ccccc1Cl,30.4,6.5%,-7.6,-15.6%,39.8µM*,?
COc1ccc2c(c1)C(=O)C(=O)N2,45.8,-14.3%,/,-7.5%,-14.8%,22.4µM*
CCOc1ccc(C(=O)NCC(=O)OCC(=O)N2CCCCC2)cc1,31.9,-1.3%,-3.0,-3.0%,-2.6%,6.5%
O=C(NC1CC(=O)N(c2ccccc2)C1)c1cccs1 (centres undefined),/,-2.3%[46 µM],/,/,/,/
CSc1ncc(C(=O)NCc2cccc(Br)c2)c(-c2ccccc2)n1,/,13.6%[46 µM],/,/,/,/
COC(=O)c1ccc(Cn2c(=O)cc(C(F)(F)F)c3c(C)nn(C)c32)cc1,/,1.4%[46 µM],/,/,/,/
NNC(=O)c1ccc(CSc2nc3ccccc3s2)cc1,/,?,/,1.7%,/,3.55µM*
O=C(NCCOc1ccc(Cl)cc1)C1CC(=O)N(c2ccc(F)cc2)C1 (centres undefined),36.1,?,1.1,-4.3%,-11.8%,25.1µM*
Cc1snc(SCC(=O)c2ccc(F)cc2)c1C#N,/,-14.1%[46 µM],/,-2.3%,/,?
CS(=O)(=O)Nc1ccc(S(=O)(=O)Nc2nccs2)cc1,-29.4,13.3%,-2.2,-1.4%,4.0%,-5.2%
CC1(C)CC(=O)C(N=Nc2ccc(OC(F)F)cc2)=C(O)C1,/,-14.4%[46 µM],/,-0.8%,/,1.41µM*
COc1ccc(C(=O)CSc2n[nH]c(C)n2)cc1[N+](=O)[O-],/,/,/,-0.2%,/,10µM*
CCOc1ccc(/C=N/Nc2ccccn2)cc1OC,/,/,/,-4.4%,/,5.2%
O=C(/C=C/c1ccc(Cl)c([N+](=O)[O-])c1)Nc1cccnc1,30.5,5.4%,15.3,2.8%,?,-9.7%
O=C(N/C(=C/c1ccccc1)C(=O)N1CCCCCC1)c1ccccc1,/,/,/,2.1%,/,?
Cc1noc(C)c1CSc1ncnc2sc(C)c(C)c12,-3.5,-1.4%,5.3,-0.3%,-29.9%,-3.8%
CCN1C(=O)/C(=C\c2nc3ccccc3c(=O)n2CC)c2ccccc21,/,?,/,-0.3%,/,14.1µM*
CN(C)c1ccc(C(=O)/C=C/c2ccco2)cc1,-10.4,?,/,-11.6%,31.6µM*,8.91µM*
COc1cc(NC(=S)NCc2cccnc2)cc(OC)c1,-92.0*,2.7%,/,-2.1%,-13.3%,3.9%
O=C(OCC(=O)N1c2ccccc2Sc2ccccc21)C1CC(=O)N(Cc2ccco2)C1 (centres undefined),-21.1,-4.2%,-8.2,-1.3%,-12.2%,35.5µM*
O=C(c1cnc(-c2ccc(Cl)cc2)s1)c1ccc(Cl)cc1Cl,62.5,1.5%,-2.3,0.9%,35.5µM*,-4.6%
SMILES,PNC assembly inh,Lamin A splicing,IMPase inh,KinaseGlo FLuc,HPGD inh,ALDH1A1 inh
CCOC(=O)c1c(-c2ccccc2)csc1NC(=O)CSc1nnnn1C,-19.8,?,-2.5,0.0%,31.6µM*,-13.3%
COc1ccc(Cn2ccc3nc(C)c(C(=O)N4CCN(c5cc(C)ccc5C)CC4)cc3c2=O)cc1,/,-10.3%[46 µM],/,/,/,/
CC(=O)c1cccc(NC(=O)CSc2nc3c(=O)n(C)c(=O)n(C)c3n2C)c1,/,16.1%[46 µM],/,/,/,/
Cc1nc(N)nc2ccccc12,/,/,/,-7.0%[7.66 µM],?,?
CNC(=S)NCc1ccc2[nH]c3c(c2c1)CCCC3,/,/,/,1.0%,/,25.1µM*
O=C(Nc1cccs1)NC1CCCC1,29.4,-1.9%,-8.6,-10.9%,31.6µM*,7.08µM*
COC(=O)c1ccccc1NC(=O)CSc1nnnn1C1CCCCC1,-18.4,-2.3%,8.3,-0.3%,-13.6%,?
COc1ccccc1S(=O)(=O)Nc1cc(S(=O)(=O)N2CCCCC2)ccc1N1CCOCC1,/,-16.2%[46 µM],/,1.6%,/,12.6µM*
c1ccc2c(c1)ccc1ncccc12,/,/,/,-0.8%,-7.7%,0.6%
CCN(CC)c1ccc(N=Cc2c(C)[nH]c3ccccc23)cc1,?,?,/,-3.3%,?,0.447µM*
COc1ccccc1CNC(=O)CN1C(=O)CSc2c1c(C)nn2-c1ccccc1,/,-10.7%[46 µM],/,/,/,/
O=C(c1ccc2nc(N3CCCCC3)sc2c1)N1CCN(c2ccccn2)CC1,50.7,-2.9%,2.7,-0.5%,?,28.2µM*
O=C1CC(Sc2ncccn2)C(=O)N1c1ccccc1 (centres undefined),?,4.9%,-1.5,2.0%,-9.6%,22.4µM*
COc1ccc(OCc2cccc(C(=O)Nn3cc([N+](=O)[O-])cn3)c2)cc1,-98.6*,-18.3%,5.8,-6.8%,-32.7%,-1.2%
CCOC(=O)c1cc(-c2ccccc2)sc1NC(=O)c1ccc(OC)cc1,54.4,13.2%,-1.2,0.9%,3.55µM*,?
CCOC(=O)Cn1c(=N)n(Cc2ccc(C(C)(C)C)cc2)c2ccccc21,/,/,-3.6,/,/,/
CCOC(=O)c1c(NC(=O)CSc2nnc(CNc3ccc(Cl)cc3)o2)sc(C)c1C,-107.2*,-11.0%,-0.6,0.8%,-4.1%,11.2µM*
O=C(COC(=O)c1ccccc1Br)NCCN1C(=O)CSC1=O,/,-21.3%[46 µM],/,0.6%,/,14.1µM*
O=c1cc(-c2ccccc2)oc2c(O)c(O)ccc12,/,/,/,-4.2%,3.16µM*,3.98µM*
COc1ccc(CN(C(=O)c2ccc(OCC(C)C)cc2)C2CCS(=O)(=O)C2)cc1 (centres undefined),/,/,14.9,/,/,/
